# Compound: C#CCNC(=O)CCSSCCC(=O)NCCc1ccc(C=O)c(C=O)c1
# Assay: lysine labeling ratio R10:1 (500 µM / 50 µM probe), SILAC-ABPP in living cells; higher = lower intrinsic lysine reactivity toward the probe, active = 2 or less
# Details: HeLa; probe concentrations 500 vs 50 µM
# Procedure, shortened: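 R, given per lysine, is the filtered median high-probe/low-probe MS1 peptide ratio, with the median then taken across forward and reverse replicates. Cells were living SILAC light and heavy HeLa cells in PBS at room temperature, labelled with 50 µM or 500 µM of an alkyne-tagged, disulfide-linked lysine probe. The ceiling applied is 20.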
# Sequence of UniProt Q15149 (Q15149 whole entry): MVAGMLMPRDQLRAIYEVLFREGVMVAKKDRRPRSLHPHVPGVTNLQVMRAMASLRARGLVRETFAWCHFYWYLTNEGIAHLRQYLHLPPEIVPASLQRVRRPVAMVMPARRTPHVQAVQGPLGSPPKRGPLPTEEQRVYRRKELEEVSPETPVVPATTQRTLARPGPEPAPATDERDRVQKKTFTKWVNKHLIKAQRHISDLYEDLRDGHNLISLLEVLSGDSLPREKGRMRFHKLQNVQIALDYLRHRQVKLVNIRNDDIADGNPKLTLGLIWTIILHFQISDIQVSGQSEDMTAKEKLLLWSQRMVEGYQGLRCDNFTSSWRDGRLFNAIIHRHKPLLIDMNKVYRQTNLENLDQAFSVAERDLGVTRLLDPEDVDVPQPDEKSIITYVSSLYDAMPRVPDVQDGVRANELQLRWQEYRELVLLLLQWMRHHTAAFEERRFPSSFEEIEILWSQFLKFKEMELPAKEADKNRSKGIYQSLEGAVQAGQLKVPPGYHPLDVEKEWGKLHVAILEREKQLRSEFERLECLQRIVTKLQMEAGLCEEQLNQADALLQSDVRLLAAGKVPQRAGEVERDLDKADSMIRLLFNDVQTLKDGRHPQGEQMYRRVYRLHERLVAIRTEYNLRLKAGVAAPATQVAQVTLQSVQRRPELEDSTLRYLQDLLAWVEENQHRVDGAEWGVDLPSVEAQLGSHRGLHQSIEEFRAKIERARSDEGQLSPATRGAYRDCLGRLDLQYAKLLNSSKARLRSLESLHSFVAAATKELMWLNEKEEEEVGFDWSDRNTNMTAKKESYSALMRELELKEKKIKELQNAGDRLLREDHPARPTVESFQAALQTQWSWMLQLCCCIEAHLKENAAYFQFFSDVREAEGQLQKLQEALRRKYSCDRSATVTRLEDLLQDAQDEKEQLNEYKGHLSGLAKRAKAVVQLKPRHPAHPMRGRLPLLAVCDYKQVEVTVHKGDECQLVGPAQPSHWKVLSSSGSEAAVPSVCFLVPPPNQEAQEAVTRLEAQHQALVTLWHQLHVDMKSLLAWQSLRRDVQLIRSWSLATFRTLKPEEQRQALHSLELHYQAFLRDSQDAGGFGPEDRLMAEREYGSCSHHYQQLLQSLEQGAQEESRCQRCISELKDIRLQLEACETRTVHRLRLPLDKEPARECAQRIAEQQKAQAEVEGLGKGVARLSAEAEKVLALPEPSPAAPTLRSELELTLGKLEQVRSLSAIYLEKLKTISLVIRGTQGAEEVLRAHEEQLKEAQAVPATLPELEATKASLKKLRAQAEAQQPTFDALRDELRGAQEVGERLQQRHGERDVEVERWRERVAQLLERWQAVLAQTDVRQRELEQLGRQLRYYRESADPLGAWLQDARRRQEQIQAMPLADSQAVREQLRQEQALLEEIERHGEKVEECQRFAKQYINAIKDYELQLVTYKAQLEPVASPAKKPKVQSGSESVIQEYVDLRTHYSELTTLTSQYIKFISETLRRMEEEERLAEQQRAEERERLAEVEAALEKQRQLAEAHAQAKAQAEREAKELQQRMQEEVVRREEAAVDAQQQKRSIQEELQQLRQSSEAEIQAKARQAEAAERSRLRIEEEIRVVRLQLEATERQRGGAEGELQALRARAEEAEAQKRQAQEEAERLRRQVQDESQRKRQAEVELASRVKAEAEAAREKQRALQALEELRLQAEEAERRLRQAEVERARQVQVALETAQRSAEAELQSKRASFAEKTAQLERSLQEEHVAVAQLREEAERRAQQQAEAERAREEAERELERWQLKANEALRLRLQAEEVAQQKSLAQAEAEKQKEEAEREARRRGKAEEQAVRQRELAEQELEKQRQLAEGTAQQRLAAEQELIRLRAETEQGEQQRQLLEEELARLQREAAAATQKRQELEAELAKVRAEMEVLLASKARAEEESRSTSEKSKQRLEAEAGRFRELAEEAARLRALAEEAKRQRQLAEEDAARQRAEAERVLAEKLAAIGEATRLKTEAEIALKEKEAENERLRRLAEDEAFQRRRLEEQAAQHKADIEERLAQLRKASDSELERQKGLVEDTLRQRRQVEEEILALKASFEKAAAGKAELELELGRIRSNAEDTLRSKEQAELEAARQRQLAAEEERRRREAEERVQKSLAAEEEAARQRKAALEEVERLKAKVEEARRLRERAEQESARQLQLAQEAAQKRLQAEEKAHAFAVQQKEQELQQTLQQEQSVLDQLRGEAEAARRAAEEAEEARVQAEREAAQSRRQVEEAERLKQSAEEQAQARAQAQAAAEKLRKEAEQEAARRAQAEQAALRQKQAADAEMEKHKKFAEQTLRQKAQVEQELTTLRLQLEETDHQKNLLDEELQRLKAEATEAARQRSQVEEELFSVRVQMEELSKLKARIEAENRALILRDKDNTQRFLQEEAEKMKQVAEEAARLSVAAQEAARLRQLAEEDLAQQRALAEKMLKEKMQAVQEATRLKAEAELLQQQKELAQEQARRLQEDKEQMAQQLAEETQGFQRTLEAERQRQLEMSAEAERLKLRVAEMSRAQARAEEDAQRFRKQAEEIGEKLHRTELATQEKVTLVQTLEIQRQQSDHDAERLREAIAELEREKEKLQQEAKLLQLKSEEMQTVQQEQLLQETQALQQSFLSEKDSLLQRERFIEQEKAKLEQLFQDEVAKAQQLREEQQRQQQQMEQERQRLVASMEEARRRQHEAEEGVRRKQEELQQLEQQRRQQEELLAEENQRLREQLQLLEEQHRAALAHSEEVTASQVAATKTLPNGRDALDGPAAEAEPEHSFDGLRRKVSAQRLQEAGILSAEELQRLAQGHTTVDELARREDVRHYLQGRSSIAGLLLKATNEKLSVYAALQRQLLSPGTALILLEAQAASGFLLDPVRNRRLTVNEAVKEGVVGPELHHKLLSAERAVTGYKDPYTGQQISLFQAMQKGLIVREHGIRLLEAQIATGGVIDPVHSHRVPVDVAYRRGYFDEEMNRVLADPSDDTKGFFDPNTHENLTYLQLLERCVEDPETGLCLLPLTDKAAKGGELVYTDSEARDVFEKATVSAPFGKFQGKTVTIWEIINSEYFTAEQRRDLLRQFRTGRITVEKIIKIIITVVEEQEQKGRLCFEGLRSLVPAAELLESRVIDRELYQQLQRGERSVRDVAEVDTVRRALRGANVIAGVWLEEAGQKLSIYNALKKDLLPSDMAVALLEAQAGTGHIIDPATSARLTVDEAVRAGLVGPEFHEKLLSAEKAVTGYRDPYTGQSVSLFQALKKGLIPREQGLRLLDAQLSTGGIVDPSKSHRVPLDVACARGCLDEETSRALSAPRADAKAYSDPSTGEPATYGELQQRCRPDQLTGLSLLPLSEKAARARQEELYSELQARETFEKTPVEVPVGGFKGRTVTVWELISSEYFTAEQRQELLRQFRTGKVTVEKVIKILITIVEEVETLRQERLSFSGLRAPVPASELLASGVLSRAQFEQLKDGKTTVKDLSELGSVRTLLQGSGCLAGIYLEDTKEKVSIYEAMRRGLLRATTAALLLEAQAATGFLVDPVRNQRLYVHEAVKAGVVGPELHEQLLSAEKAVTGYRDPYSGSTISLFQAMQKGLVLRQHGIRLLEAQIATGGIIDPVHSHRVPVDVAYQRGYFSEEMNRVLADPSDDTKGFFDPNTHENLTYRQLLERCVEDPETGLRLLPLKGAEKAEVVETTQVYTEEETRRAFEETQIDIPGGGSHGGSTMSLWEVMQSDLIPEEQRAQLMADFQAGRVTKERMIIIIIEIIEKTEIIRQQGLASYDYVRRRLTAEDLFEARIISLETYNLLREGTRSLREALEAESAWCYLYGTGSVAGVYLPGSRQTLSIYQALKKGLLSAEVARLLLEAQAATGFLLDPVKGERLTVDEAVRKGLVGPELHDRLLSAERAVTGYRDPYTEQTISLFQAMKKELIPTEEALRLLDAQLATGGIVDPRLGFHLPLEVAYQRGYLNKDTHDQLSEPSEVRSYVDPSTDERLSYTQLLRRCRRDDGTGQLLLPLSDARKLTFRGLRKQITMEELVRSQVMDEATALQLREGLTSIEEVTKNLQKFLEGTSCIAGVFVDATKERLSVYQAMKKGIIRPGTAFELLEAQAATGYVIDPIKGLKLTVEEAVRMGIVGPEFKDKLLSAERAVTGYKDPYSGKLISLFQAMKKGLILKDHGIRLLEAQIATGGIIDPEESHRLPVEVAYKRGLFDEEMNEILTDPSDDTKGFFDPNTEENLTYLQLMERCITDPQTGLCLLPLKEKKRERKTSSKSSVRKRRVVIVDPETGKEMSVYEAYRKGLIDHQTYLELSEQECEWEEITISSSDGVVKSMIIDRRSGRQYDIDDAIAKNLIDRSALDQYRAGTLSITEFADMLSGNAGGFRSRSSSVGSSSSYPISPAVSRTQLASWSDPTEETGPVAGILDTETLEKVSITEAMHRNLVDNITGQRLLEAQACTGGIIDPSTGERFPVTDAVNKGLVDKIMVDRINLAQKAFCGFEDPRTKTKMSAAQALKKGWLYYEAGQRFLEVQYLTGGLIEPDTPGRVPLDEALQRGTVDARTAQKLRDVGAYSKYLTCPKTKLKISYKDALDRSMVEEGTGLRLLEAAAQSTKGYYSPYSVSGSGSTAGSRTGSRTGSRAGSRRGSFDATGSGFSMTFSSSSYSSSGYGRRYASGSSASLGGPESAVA
# Sequence of UniProt P61769 (P61769 whole entry): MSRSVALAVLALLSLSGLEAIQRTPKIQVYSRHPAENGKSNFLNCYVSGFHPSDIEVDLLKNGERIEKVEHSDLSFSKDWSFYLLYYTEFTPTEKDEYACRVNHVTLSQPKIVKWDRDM
# Sequence of UniProt Q9UMX5 (Q9UMX5 whole entry): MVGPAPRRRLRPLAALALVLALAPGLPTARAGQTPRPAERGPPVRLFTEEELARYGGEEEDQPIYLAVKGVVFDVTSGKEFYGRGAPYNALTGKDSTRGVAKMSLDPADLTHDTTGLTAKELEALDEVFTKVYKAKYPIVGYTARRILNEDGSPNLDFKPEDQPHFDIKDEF
# Sequence of UniProt Q14210 (Q14210 whole entry): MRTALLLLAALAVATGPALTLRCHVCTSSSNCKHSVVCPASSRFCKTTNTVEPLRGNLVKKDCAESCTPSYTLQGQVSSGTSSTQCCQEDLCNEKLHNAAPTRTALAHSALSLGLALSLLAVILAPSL
row,Target,lysine labeling ratio R10:1
1,CKAP4 (lysine site: K388) (UniProt Q07065),2.6 (inactive)
2,DISP1 (lysine site: K369) (UniProt Q96F81),1.37 (active)
3,CTNNA1 (lysine site: K199) (UniProt P35221),1.43 (active)
4,ACSL3 (lysine site: K706) (UniProt O95573),3.43 (inactive)
5,SPTAN1 (lysine site: K2404) (UniProt Q13813),1.94 (active)
6,LY6D (lysine site: K46) (UniProt Q14210),1.33 (active)
7,LAMC1 (lysine site: K1566) (UniProt P11047),0.555 (active)
8,UniProt Q96TA1 (lysine site: K322),5.91 (inactive)
9,CCT2 (lysine site: K522) (UniProt P78371),3.39 (inactive)
10,UniProt Q16363 (lysine site: K1330),2.83 (inactive)
11,FAS (lysine site: K94) (UniProt P25445),2.69 (inactive)
12,NUMA1 (lysine site: K1667) (UniProt Q14980),0.807 (active)
13,NOTCH2 (lysine site: K693) (UniProt Q04721),1.5 (active)
14,UniProt P62244 (lysine site: K71),3.24 (inactive)
15,UniProt P61160 (lysine site: K253),3.35 (inactive)
16,NENF (lysine site: K136) (UniProt Q9UMX5),0.955 (active)
17,UniProt Q15149 (lysine site: K3925),3.1 (inactive)
18,DDX5 (lysine site: K80) (UniProt P17844),3.64 (inactive)
19,HNRNPL (lysine site: K538) (UniProt P14866),1.29 (active)
20,B2M (lysine site: K114) (UniProt P61769),15.6 (inactive)

row,Target,lysine labeling ratio R10:1
1,MAN1B1 (lysine site: K354) (UniProt Q9UKM7),2.81 (inactive)
2,HSPD1 (lysine site: K130) (UniProt P10809),4.23 (inactive)
3,NEGR1 (lysine site: K84) (UniProt Q7Z3B1),1.36 (active)
4,IGF2R (lysine site: K1862) (UniProt P11717),1.81 (active)
5,CAPZB (lysine site: K223) (UniProt P47756),2.76 (inactive)
6,EHD2 (lysine site: K32) (UniProt Q9NZN4),2.92 (inactive)
7,CACYBP (lysine site: K19) (UniProt Q9HB71),7.06 (inactive)
8,DDR1 (lysine site: K30) (UniProt Q08345),1.33 (active)
9,XRCC6 (lysine site: K238) (UniProt P12956),0.959 (active)
10,PGK1 (lysine site: K361) (UniProt P00558),3.45 (inactive)
11,ASPH (lysine site: K588) (UniProt Q12797),1.1 (active)
12,NUCB2 (lysine site: K171) (UniProt P80303),2.34 (inactive)
13,SPTAN1 (lysine site: K803) (UniProt Q13813),1.86 (active)
14,CDCP1 (lysine site: K369) (UniProt Q9H5V8),2.97 (inactive)
15,SLC25A13 (lysine site: K408) (UniProt Q9UJS0),2.67 (inactive)
16,BPTF (lysine site: K604) (UniProt Q12830),8.91 (inactive)
17,TLN1 (lysine site: K1171) (UniProt Q9Y490),1.76 (active)
18,XRCC6 (lysine site: K516) (UniProt P12956),0.712 (active)
19,UniProt Q15149 (lysine site: K1833),2.22 (inactive)
20,AGRN (lysine site: K1589) (UniProt O00468),5.07 (inactive)

# From the supplement of paper PMC11001985
